According to PubChem BioAssay AID488862 (Broad Institute, 2010):
In all, about 340,000 compounds went through this assay and about 1,200 (0.35%) were called active. What follows is part of a selection rich in actives, with near analogues and random picks from the rest. Unmarked numbers belong to inactive results. Cut-off read from the data, not from the text of the source: active = inhibition above about 52%; inactive = the rest.

Assay: suppresses PrP 5' UTR mRNA reporter expression (AID 488862); note: 0 = median of the neutral control wells
Conditions: cell-based PrP 5' UTR mRNA reporter, plate reader; hits give high values; concentration not given here

Row | SMILES | inhibition
1 | CC(=O)c1sc(NC(=O)CCN2C(=O)C3CC=CCC3C2=O)nc1-c1ccccc1 (stereo unspecified) | -19.1%
2 | O=C(NCc1ccco1)c1ccc([N+](=O)[O-])cc1Cl | -16.6%
3 | COc1ccc(C(=O)C2CCCN(C(=O)c3cnsn3)C2)c(C)c1 (stereo unspecified) | -10.1%
4 | Cc1ccc(-c2cn3cc(C)ccc3n2)cc1 | 85.2% (active)
5 | COc1ccc(NC(=O)CN(C)C(=O)c2ccc(NC3CC3)c([N+](=O)[O-])c2)cc1 | -13.7%
6 | Cc1nonc1C(=O)N/N=C/c1ccc(O)cc1 | -28.8%
7 | C/C(=C(\C#N)C(=O)NCCCN1CCOCC1)N(C)C | -31.6%
8 | CN(NC(=O)c1ccccc1F)c1nc(C(F)(F)F)nc2ccccc12 | 61.9% (active)
9 | CCN(CCn1cccn1)C(=O)CC1C(=O)NCCN1Cc1cccc(OC)c1OC (stereo unspecified) | -9.29%
10 | Cc1ccc(S(=O)(=O)Nc2nc3ccccc3s2)cc1[N+](=O)[O-] | 57.4% (active)
11 | NC(=O)c1ccc(NC(=O)COC(=O)c2ccc([N+](=O)[O-])cc2)cc1 | 61.8% (active)
12 | Cc1cc(Nc2ccccc2)n(C(=O)c2ccc(N)cc2)n1 | 67.9% (active)
13 | CCOc1ccc(N/C=C/C(=O)c2ccccc2)cc1 | -1.68%
14 | Cc1noc(C)c1COC(=O)Cn1c(C)nc2ccccc21 | -15.5%
15 | COc1ccc(C(=O)COC(=O)C(O)c2ccccc2)c(OC)c1 (stereo unspecified) | -34.1%
16 | CCCC(=O)n1nc(NCc2ccc(OC)cc2)nc1NCc1ccc(OC)cc1 | -14.7%
17 | O=c1c2ccccc2cnn1Cc1n[nH]c(=S)n1-c1ccccc1F | -33.3%
18 | O=C(CN1C(=O)c2ccccc2S1(=O)=O)N1CCc2ccccc21 | 62.6% (active)
19 | CCOC(=O)c1ccc(NC(=O)C2CC(=O)Nc3nc4ccccc4n32)cc1 (stereo unspecified) | -13.3%
20 | CCCCNS(=O)(=O)CCNCc1ccccc1OC | 60.7% (active)
21 | Cc1ccc(S(=O)(=O)NCCSc2ccccc2)cc1[N+](=O)[O-] | -22.1%

Row | SMILES | inhibition
22 | Cn1c(=S)sc2ccc3ccccc3c21 | -8.89%
23 | O=C(Nc1ccc2c(c1)OCCO2)c1ccoc1 | -45.1%
24 | NC(N)=Nc1nc(-c2ccccc2)c2cc(Cl)ccc2n1 | -17.4%
25 | OCCC1CN(Cc2ccc3nsnc3c2)CCN1C1CCCC1 (stereo unspecified) | -10%
26 | Cc1ccc(CCC(=O)Nc2ncc(Cc3cc(Cl)ccc3Cl)s2)o1 | 78% (active)
27 | Cc1ccc(OCCOCCOc2ccc(Br)cc2/C=N\NC(=O)c2ccncc2)cc1 | -18.1%
28 | Cc1ccccc1N1C(=O)C2ON(c3ccccc3)C(c3ccncc3)C2C1=O (stereo unspecified) | -40.3%
29 | Cc1cccc([C@@H]2[C@@H]3C(=O)N(Cc4ccccc4)C(=O)[C@@H]3[C@]3(C)C(=O)N(c4ccc(Br)cc4)C(=O)N23)c1 | -3.38%
30 | CC(C)c1csc(CN2CCC(CO)(Cc3ccccc3)CC2)n1 | -13.8%
31 | Cc1nn2cc(-c3ccc(Cl)cc3)cnc2c1Br | -42%
32 | O=C1C(=O)N(c2ccccc2)C(c2ccccc2)C1c1ccccc1 (stereo unspecified) | -4.98%
33 | Cc1ccc(N(C(=O)C(F)(F)F)C(C(=O)NC2CCCCC2)c2ccncc2)cc1C (stereo unspecified) | -20.4%
34 | Oc1ccc(N2CCN(C(=S)NCc3ccccc3)CC2)cc1 | 87.9% (active)
35 | CN(C)C(=S)N=c1ssc(=S)n1Cc1ccco1 | 13.6%
36 | CC(C)C(NC(=O)OCc1ccccc1)C(=O)OCC(=O)N1C(C)CCCC1C (stereo unspecified) | -20.8%
37 | O=C(Nc1ccc(Br)cn1)C1CCN(S(=O)(=O)c2cccs2)CC1 | -7.76%
38 | CC(C)CN1CC(C)C(=O)N(c2ccccc2)C1=S (stereo unspecified) | -12.4%
39 | CS(=O)(=O)N1CCN(C(=O)c2cc3ccccc3oc2=O)CC1 | -9.85%
40 | CCCc1ccc(OCC(O)CN2CCN(C(=O)OCC)CC2)cc1 (stereo unspecified) | -12.3%
41 | COc1cccc(/C=N\Nc2nncc(-c3ccccc3)n2)c1 | -63.5%
